Measurements as given in PubChem BioAssay (NCI).
About 79,000 compounds went through this panel and 15% of them were active in at least one assay; those are over-represented in the sample as a whole. Cut-off read from the data, not from the text of the source: active = growth inhibition above about 70%; inactive = the rest.

Experiments:
[1] = NCI Yeast Anticancer Drug Screen. Data for the rad50 strain (AID 155);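 note: 0% = growth of vehicle-only cultures of the same strain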; conditions: S. cerevisiae rad50 strain growth inhibition; at 50.0 µM; hits give high values
Outline: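 Inhibition values express reduced yeast growth in compound-treated cultures relative to vehicle-treated controls.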

[2] = NCI Yeast Anticancer Drug Screen. Data for the sgs1 mgt1 strain (AID 161);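 note: 0% = growth of cultures given vehicle only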; conditions: S. cerevisiae sgs1 mgt1 strain, at 50.0 µM, hits give high values
Outline: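 Yeast cells carrying a defined DNA-repair defect were exposed to test compounds. Growth inhibition was measured relative to vehicle-treated controls.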

[3] = NCI Yeast Anticancer Drug Screen. Data for the cln2 rad14 strain (AID 165);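 note: 0% = growth equal to vehicle treated cultures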; conditions: S. cerevisiae cln2 rad14 strain, at 50.0 µM, hits give high values
Outline: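 Relative to vehicle controls, growth inhibition of compound-treated cln2 rad14 yeast was recorded.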

[4] = NCI Yeast Anticancer Drug Screen. Data for the bub3 strain (AID 167); conditions: S. cerevisiae bub3 mutant strain, at 50.0 µM, hits give high values
Outline: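 Steps: expose the mutant yeast strain to compound; grow alongside vehicle-treated cultures; measure growth; express inhibition against the vehicle cultures.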

[5] = NCI Yeast Anticancer Drug Screen. Data for the mlh1 rad18 strain (AID 175); conditions: S. cerevisiae mlh1 rad18 strain growth inhibition; at 50.0 µM; hits give high values
Outline: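 Test agents were incubated with a yeast strain of defined genotype (DNA damage repair defect). Inhibition of growth was derived by comparison with vehicle-exposed cultures.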

[6] = NCI Yeast Anticancer Drug Screen. Data for the mec2-1 strain (AID 157); conditions: S. cerevisiae mec2-1 strain, at 50.0 µM, hits give high values
Outline: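 Readout is yeast growth inhibition, normalised to vehicle-treated controls, in the mec2-1 strain exposed to compound.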

Measured: growth inhibition

CCOc1ccc(NC(=O)CCCCCCCCC(=O)Nc2ccc(OCC)cc2)cc1
inactive: [1] 6.8% | [2] -11.8% | [3] -1.9% | [4] -4.8% | [5] 19.8%

CO[C@@H]1C=C[C@@]23c4cc5c(cc4CN(C[C@@H]2O)[C@H]3C1)OCO5
inactive: [1] 3.95% | [2] -11.9% | [3] 14.8% | [4] -16.1% | [5] -59.4%

O=S1(=O)COc2ccccc2-c2ncncc21
inactive: [1] 10.2% | [2] -2.35% | [3] 31.2% | [4] -2.6% | [5] -11.8%

NC(Cc1cccc(F)c1)C(=O)O (centres undefined)
inactive: [1] -1.3% | [2] 6.7% | [3] -12.4% | [4] -9.1% | [5] 10%

Cc1ncc(CN2CSC(CCO)C2C)c(N)n1 (centres undefined)
inactive: [1] 32.6% | [2] 27.2% | [3] 16.8% | [4] 17.4% | [5] 43.1%

COc1ccc2c(c1OC)C(=O)C2
inactive: [1] -21.1% | [2] -20.9% | [3] 9% | [4] -16.8% | [5] -2.35%

CCCCN(C)C(=O)C1=C(C)NC(C)=C(C(=O)N(C)CCCC)C1
inactive: [1] -1.45% | [2] -12.2% | [3] -20.3% | [4] -16.2% | [5] -58%

CCCCCc1c2nc(c(CCCCC)c3ccc([nH]3)c(CCCCC)c3ccc([nH]3)c(CCCCC)c3nc1C=C3)C=C2
inactive: [1] 0.1% | [2] -10.3% | [3] 23.1% | [4] -10.5% | [5] -15.6%

COc1ccc(OC)c(-c2nc3ccccc3c(=O)[nH]2)c1
inactive: [1] 9.1% | [2] 3.35% | [3] 14.2% | [4] 22.8% | [5] 0%

Nc1ccccc1/C(O)=C1/CCOC1=O
inactive: [1] 0.6% | [2] 2.15% | [3] 1.5% | [4] 15.3% | [5] -3.2%

C/C(=N/NC(=O)c1ccccc1O)c1ccc(/C(C)=N\NC(=O)c2ccccc2O)c2nc3cc(C)c(C)cc3nc12
inactive: [1] -41.2% | [2] -31.4% | [3] 4.65% | [4] 6.7% | [5] -27.8%

NC1=C(Br)C(=O)c2[nH]c(=O)[nH]c(=O)c2C1=O
inactive: [1] 18.8% | [2] 24.4% | [3] -4% | [4] 7.15% | [5] 20.6%

CCOC(=O)c1ccc(NCc2nc3c([nH]2)c(=O)n(C)c(=O)n3C)cc1
inactive: [1] -0.95% | [2] -1.35% | [3] -54.1% | [4] -14.2% | [5] 1.65%

CCOC(=O)c1c(O)nc2sc3ccccc3n2c1=O
inactive: [1] 19% | [2] 6.7% | [3] -1.75% | [4] 13.6% | [5] 41.4%

CSc1nc(COC(=O)NC(C)C)c(COC(=O)NC(C)C)n1Cc1ccccc1
inactive: [1] 2.45% | [2] 1.35% | [3] 1.65% | [4] 5.4% | [5] 2.5%

NCCO
inactive: [1] -1% | [2] -11.8% | [3] -3.6% | [4] 13.2% | [5] -18.9%

NC(Cc1ccc(O)cc1)C(=O)NCCS(=O)(=O)O (centres undefined)
inactive: [1] 1.5% | [2] 26.7% | [3] 11.2% | [4] 18.6% | [5] 0.65%

O=C(O)c1nc2ccccc2c(=O)[nH]1
inactive: [1] -3.4% | [2] -9.7% | [3] -43.1% | [4] -12.2% | [5] -4.6%

CCC(C=NCCBr)(CCC(=O)OC)CCC(=O)OC
inactive: [1] -7.9% | [2] -13.9% | [3] -8.4% | [4] 12.4% | [5] 10.2%

Cc1cc(C)c(CC#N)s1
inactive: [1] -25.2% | [2] -1.65% | [3] -52.6% | [4] -15.4% | [5] -22.3%

CC(=O)/C=C/c1ccc(C)cc1
inactive: [1] 27.1% | [2] 8.75% | [3] 4.15% | [4] 20.6% | [5] 10.7%

Brc1ccc(Br)nc1
inactive: [1] -7.6% | [6] -4.65% | [3] 8.05% | [5] -12.9%

O=[N+]([O-])c1ccc(N=Nc2c(O)[nH]c3ccc(Br)cc23)cc1
inactive: [1] 22.4% | [2] 14.3% | [3] 10.8% | [4] -15.4% | [5] 15.3%

Cc1c(Cl)cccc1NC(=O)c1c(Cl)c(Cl)c(Cl)c(Cl)c1C(=O)O
inactive: [1] 7.15% | [2] 8.6% | [3] -31.7% | [4] 0.85% | [5] 14.1%

COc1ccc2[nH]c(C)cc2c1CN
inactive: [1] -0.65% | [2] 15.1% | [3] -24.9% | [4] -20.2% | [5] 26.4%

CCOC(=O)c1ccc(CCCN)cc1
inactive: [1] -17.8% | [2] 12.9% | [3] -28.2% | [4] -10% | [5] 0.65%

O=C(COc1ccc(Cl)cc1Cl)Nc1c(Cl)cc(Cl)cc1Cl
inactive: [1] 6.7% | [2] -6.45% | [3] 2% | [4] -4.8% | [5] 19.6%

COc1ccc(C2OC3=Nc4ccccc4NC3C2=O)cc1OC (centres undefined)
inactive: [1] 11% | [2] 20.7% | [3] 5.25% | [4] 15.3% | [5] 16.4%

c1ccc(-c2ccc3ncccc3c2)cc1
inactive: [1] -17.9% | [2] 5.05% | [3] -34.4% | [4] -0.4% | [5] 2.3%

COc1cc(C)c(O)c(C/C=C(\C)CC2=C[C@@]3(C)CCC[C@@]3(C)[C@]3(CC(O)C(C)(C)O3)O2)c1 (some centres undefined)
inactive: [1] 21.1% | [2] -8.5% | [3] 4.75% | [4] 4.95% | [5] 10%

CC1CC(=O)Oc2ccccc21 (centres undefined)
inactive: [1] 35.5% | [2] 3.8% | [3] -3.35% | [4] 5.95% | [5] 1.5%

NC(=O)SCC(N)C(=O)O (centres undefined)
inactive: [1] 0.25% | [2] 1.55% | [3] 3.55% | [4] 4.95% | [5] 6.8%

O=CNNC(=O)CN1C(=O)c2ccccc2C1=O
inactive: [1] 3.3% | [2] 3.4% | [3] 17.8% | [4] -3.35% | [5] -6.65%

Cc1ccn2c(-c3ccccc3)nnc2c1
inactive: [1] -23.6% | [2] -14.6% | [3] -11.8% | [4] -18.1% | [5] -16%

COC/N=C(\NC#N)NCOC
inactive: [1] 20.5% | [2] 9.5% | [3] 14% | [4] -11.7% | [5] 23.2%

CSc1nc(C)cc(=O)n1C1OC(COC(C)=O)C(OC(C)=O)C(OC(C)=O)C1OC(C)=O (centres undefined)
inactive: [1] 20.6% | [2] -7.35% | [3] 16.6% | [4] -30.6% | [5] 32.5%

Cc1sc2nc3n(c(=O)c2c1C)N=C(c1ccccc1)CS3
inactive: [1] -29.4% | [2] -33.3% | [3] 11.1% | [4] -31.4% | [5] -17.2%

CN(C)C(=S)/N=c1\ssc(=S)n1Cc1cccs1
inactive: [1] -11.1% | [2] -19.6% | [3] 6.75% | [4] -9.4% | [5] 12%

O=[N+]([O-])c1ccc(-n2nnc3ccccc32)nc1
inactive: [1] -3.9% | [2] -7.35% | [3] -16.6% | [4] 7.5% | [5] -9.75%
